The panel holds about 83,000 compounds, 20% with a hit somewhere; the sample as a whole holds those more often.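 Treatment: one concentration, 48 hours, 96-well format. Scoring: percent growth, with anything below 10 considered active.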 Values without a mark were called inactive. Calls of active or inactive are those of the source.
How the values were obtained:
Experiment in all cases: NCI-60 one-dose screen, 48 h (100 = growth as untreated, 0 = no growth, -100 = all killed)
Settings in all cases: 10 µM unless noted
HCT-15 colon = tested on: HCT-15 colon
HT29 colon = tested on: HT29 colon
SNB-75 CNS = tested on: SNB-75 CNS
SNB-19 CNS = tested on: SNB-19 CNS
U251 CNS = tested on: U251 CNS
PC-3 prostate = tested on: PC-3 prostate
SK-MEL-5 melanoma = tested on: SK-MEL-5 melanoma
UACC-62 melanoma = tested on: UACC-62 melanoma
LOX IMVI melanoma = tested on: LOX IMVI melanoma
SK-MEL-28 melanoma = tested on: SK-MEL-28 melanoma

Row | Compound | growth (HCT-15 colon) | growth (HT29 colon) | growth (SNB-75 CNS) | growth (SNB-19 CNS) | growth (U251 CNS) | growth (PC-3 prostate) | growth (SK-MEL-5 melanoma) | growth (UACC-62 melanoma) | growth (LOX IMVI melanoma) | growth (SK-MEL-28 melanoma)
1 | Clc1ccc(/C=N/Nc2nc3ccccc3s2)c(Cl)c1 | 85% | 84.1% | 84.3% | 103% | 76.3% | 79.5% | 98.4% | 103% | 84.7% | –
2 | CN(C)Cc1ccc[nH]1 | 102% | 114% | 92.5% | 97.7% | 108% | 99.2% | 102% | 91.6% | 81.3% | –
3 | O=C(CSc1nc2ccc([N+](=O)[O-])cc2[nH]1)Nc1cccc(Cl)c1 | 23.3% | 21.1% | 23.9% | 17.6% | 13.6% | 11.7% | 0.349% (active) | 8.24% (active) | 27.7% | 28.9%
4 | CC(C)c1ccc(C(=O)Nc2nc3ccc(O)cc3s2)cc1 | 7.82% (active) | 30.4% | 63.7% | 53.8% | 58.4% | 42.4% | -6.4% (active) | 10.8% | -25.9% (active) | –
5 | C#CCC(C(=O)OCC)C(=O)OCC | 106% | 103% | 90.5% | 102% | 104% | 99.8% | 105% | 101% | 99.2% | –
6 | CSc1nc(N)c(N=Nc2ccc(S(=O)(=O)Nc3nnc(C)s3)cc2)c(=O)[nH]1 | 109% | 104% | 107% | 103% | 119% | 97.5% | 104% | 94.3% | 118% | –
7 | COc1cc2c(O)n(CCCN3CCOCC3)c3c4cnc5cccc(c(=O)c3c2cc1OC)c54 | 57.4% | 29.2% | 38.9% | 19.4% | 16.9% | 30.6% | 20.9% | 10.5% | 11.3% | –
8 | O=C(O)c1cccc(CN2CCN(c3cc4c(cc3F)c(=O)c(C(=O)O)cn4C3CC3)CC2)c1O | 104% | 102% | 92.2% | 99.2% | 96.2% | 93.7% | 102% | 102% | 97.9% | 106%
9 | CCCc1cc2cc(-n3nc(C)c4c3CC(C)(C)CC4=O)cc(NC3CCSCC3)c2c(=O)[nH]1 | 41.4% | 9.23% (active) | 102% | 72% | 72.3% | 55.2% | 70.4% | 53.2% | 54.8% | –
10 | CCN=C1C=CC(=C(c2ccc(N(CC)CC)cc2)c2ccc(N(CC)CC)cc2)c2ccccc21 | -70.9% (active) | -59.7% (active) | -22% (active) | -57.8% (active) | -89.1% (active) | -66.8% (active) | -99.5% (active) | -37.4% (active) | -64.6% (active) | –
11 | COc1ccc(-c2cc(-c3ccccc3)nc(NCCNc3ccnc4cc(Cl)ccc34)n2)cc1 | -81% (active) | -48.8% (active) | -68.3% (active) | -83.7% (active) | -84.3% (active) | -81.8% (active) | -97.6% (active) | -89.9% (active) | -79% (active) | –
12 | CC1(C)CC(=O)c2c(ccc(C(=O)C[C@@H](N)CO)c2N)O1 | 4.96% (active) | -7.99% (active) | 63.5% | 14% | 7.09% (active) | 24.7% | 29.4% | -9.38% (active) | -59% (active) | –
13 | CCOc1ccccc1/C=N\Nc1ccc(S(=O)(=O)c2ccc(N/N=C/c3ccccc3OCC)cc2)cc1 | 82.9% | 108% | 80.8% | 93.5% | 94.8% | 87% | 100% | 85% | 92.5% | –
14 | O=C(CCCSc1nc(-c2ccccc2)cc(-c2ccccc2)n1)NO | 20.4% | 2.72% (active) | 9.8% (active) | 21.6% | -13.2% (active) | 26.2% | -17.3% (active) | -20.9% (active) | -25.3% (active) | –
15 | CC(C)=CC/C=C(/C)[C@H]1CC[C@]2(C)[C@@H]1CC[C@@H]1[C@@]3(C)CC/C(=N/O)C(C)(C)[C@@H]3CC[C@]12C | 57.2% [100 µM] | 23.2% [100 µM] | 69.4% [100 µM] | 67.3% [100 µM] | 50.9% [100 µM] | 29.4% [100 µM] | 18.2% [100 µM] | 43.1% [100 µM] | 59.6% [100 µM] | 73.3% [100 µM]
16 | CCNC(=O)N1CCc2c(Cl)c3c(c(OC)c2[C@@H]1[C@H]1OCc2c1ccc(OC)c2OC)OCCO3 | 26.5% | 13.3% | 1.79% (active) | 30.8% | 26.1% | 20.8% | 11.4% | 22.2% | 27.5% | –
17 | Cc1ccc(-c2cc(O)c(-c3ccc(C)cc3C)cc2O)c(C)c1 | 29.5% | 42.3% | 45.9% | 71.9% | 38.2% | 52.1% | 12.4% | 54.8% | 33.4% | –
18 | NC(=S)Cc1ccccc1 | 97.3% | 101% | 88% | 98.2% | 100% | 102% | 100% | 93.9% | 0.449% (active) | –
19 | COc1ccc2c(c1)c(-c1noc(C(=O)c3cn(C)c4ncc(Br)cc34)n1)cn2C | 68.4% | 58% | -12.8% (active) | 78.7% | 68.6% | 39.7% | 50.6% | 65.6% | 70.9% | –
20 | CC(C)OC(=O)Nc1cc(F)ccc1F | 105% | 98.3% | 95.3% | 96.2% | 100% | 99.7% | 101% | 94.1% | 106% | –
21 | O=S(=O)(/N=c1/n(-c2ccccc2)nc2n1CCN2C1=NCCN1)c1ccc(-c2ccccc2)cc1 | 99.4% | 100% | 85% | 97.1% | 92.7% | 93.8% | 90.6% | 109% | 93% | 105%
22 | Cc1cc(C)c(O)c(CNCCCNCc2cc(C)cc(C)c2O)c1 | 34.9% | 70.9% | 59.6% | 68.9% | 51.3% | 64.8% | 61.9% | 12.6% | 39.8% | 62.4%
23 | Cc1cc(-c2ccc(N=Nc3c(S(=O)(=O)O)cc4cc(S(=O)(=O)O)cc(N)c4c3O)c(C)c2)ccc1N=Nc1cc(S(=O)(=O)O)c2ccccc2c1O | 104% | 100% | 98.5% | 94.4% | 99.5% | 96.9% | 100% | 93.6% | 106% | –
24 | COc1cc2c(c(OC)c1OC)-c1cc(I)c(O)cc1[C@@H](NC(C)=O)CC2 | 4.21% (active) | 10.8% | 28% | 14.1% | 7.36% (active) | 28.8% | -15.2% (active) | 17.8% | 24.4% | –
25 | Cc1ccc(-c2cc(-c3ccc(C)cc3)nc(N3CCN(CCNc4ccnc5cc(Cl)ccc45)CC3)n2)cc1 | 42.1% | 11.9% | -21.1% (active) | 38.7% | 35.7% | 44.6% | 38.5% | 12.2% | 6.97% (active) | –
26 | Cc1cc(NN=C(c2ccc(O)cc2)c2ccc(O)cc2)c([N+](=O)[O-])cc1[N+](=O)[O-] | 46.3% | 91.5% | 74.3% | 89.3% | 49.4% | 38.4% | 46% | 69.1% | 25.3% | –
